Experimental data as given in PubChem BioAssay AID1159580 (chemical genetic matrix, 2015).
Among all 5,500 compounds or so, about 2,000 (36%) were called active. Roughly 18% stayed inconclusive and do not appear here. No stated cut-off is given here; in the data, active means normalized growth mostly below about 0.91 (no sharp cut-off); inconclusive means no clear call, values can overlap the other calls; inactive means mostly above about 0.92. Some of the results follow.

Test: chemical genetic growth profiling, strain panel (AID 1159580);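 further: tested at 20 µM; growth read once vehicle control cultures reached saturation at 30 °C; 1 = growth at the plate median or of vehicle wells; lower values mean less growth of the strain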
Conditions: growth OD

Measured: normalized growth

CC(Cc1ccc(O)c(O)c1)(NN)C(=O)O (centres undefined)
inactive: S. cerevisiae deletion strains, locus YJR075W, strain HOC1, active compounds read low 1.02 | S. cerevisiae deletion strains, locus YKL009W, strain mrt4, active compounds read low 0.991 | S. cerevisiae deletion strains, locus YKL068W, active compounds read low 0.997 | S. cerevisiae deletion strains, locus YKL085W, strain MDH1 (second series), active compounds read low 0.992 | S. cerevisiae deletion strains, locus YKL085W, strain MDH1, active compounds read low 0.992 | S. cerevisiae deletion strains, locus YKL160W, strain elf1, active compounds read low 1.01 | S. cerevisiae deletion strains, locus YKL190W, strain CNB1, active compounds read low 0.991 | S. cerevisiae deletion strains, locus YKR001C, strain vps1, active compounds read low 1 | S. cerevisiae deletion strains, locus YKR026C, strain gcn3, active compounds read low 0.988 | S. cerevisiae deletion strains, locus YKR091W, strain srl3, active compounds read low 1.01 | S. cerevisiae deletion strains, locus YLL001W, strain dnm1, active compounds read low 1.01 | S. cerevisiae deletion strains, locus YLL026W, active compounds read low 1.01 | S. cerevisiae deletion strains, locus YLL041C, strain sdh2, active compounds read low 1.01 | S. cerevisiae deletion strains, locus YLR027C, strain aat2, active compounds read low 1.01 | S. cerevisiae deletion strains, locus YLR039C, strain RIC1, active compounds read low 1.04 | S. cerevisiae deletion strains, locus YLR058C, strain SHM2, active compounds read low 1.01 | S. cerevisiae deletion strains, locus YLR102C, strain apc9, active compounds read low 1.02 | S. cerevisiae deletion strains, locus YLR113W, strain HOG1, active compounds read low 0.918 | S. cerevisiae deletion strains, locus YLR221C, strain rsa3, active compounds read low 1.01 | S. cerevisiae deletion strains, locus YLR258W, strain gsy2, active compounds read low 0.999 | S. cerevisiae deletion strains, locus YLR262C, strain YPT6 (second series), active compounds read low 0.978 | S. cerevisiae deletion strains, locus YLR262C, strain YPT6, active compounds read low 1.03 | S. cerevisiae deletion strains, locus YLR268W, strain sec22, active compounds read low 0.996 | S. cerevisiae deletion strains, locus YLR320W, strain mms22, active compounds read low 1.02 | S. cerevisiae deletion strains, locus YLR330W, strain CHS5, active compounds read low 1 | S. cerevisiae deletion strains, locus YLR342W, strain FKS1 (second series), active compounds read low 0.966 | S. cerevisiae deletion strains, locus YLR342W, strain FKS1, active compounds read low 0.992 | S. cerevisiae deletion strains, locus YLR357W, strain rsc2, active compounds read low 0.973 | S. cerevisiae deletion strains, locus YLR370C, strain arc18, active compounds read low 1.01 | S. cerevisiae deletion strains, locus YLR371W, strain rom2, active compounds read low 1.01 | S. cerevisiae deletion strains, locus YLR384C, strain iki3, active compounds read low 0.976 | S. cerevisiae deletion strains, locus YLR418C, strain cdc73, active compounds read low 1.07 | S. cerevisiae deletion strains, locus YML016C, strain PPZ1, active compounds read low 0.999 | S. cerevisiae deletion strains, locus YML032C, strain rad52, active compounds read low 1.01 | S. cerevisiae deletion strains, locus YML120C, strain ndi1, active compounds read low 0.99 | S. cerevisiae deletion strains, locus YML124C, strain tub3, active compounds read low 1.01 | S. cerevisiae deletion strains, locus YMR058W, strain fet3, active compounds read low 0.987 | S. cerevisiae deletion strains, locus YMR078C, strain ctf18, active compounds read low 1.02 | S. cerevisiae deletion strains, locus YMR125W, strain sto1, active compounds read low 1 | S. cerevisiae deletion strains, locus YMR129W, active compounds read low 0.997 | S. cerevisiae deletion strains, locus YMR205C, strain PFK2, active compounds read low 1.04 | S. cerevisiae deletion strains, locus YMR223W, strain ubp8, active compounds read low 0.996 | S. cerevisiae deletion strains, locus YMR231W, strain pep5, active compounds read low 1.01 | S. cerevisiae deletion strains, locus YMR263W, strain SAP30, active compounds read low 0.988 | S. cerevisiae deletion strains, locus YMR307W, strain GAS1, active compounds read low 1.05 | S. cerevisiae deletion strains, locus YNL067W, strain RPL9B, active compounds read low 0.966 | S. cerevisiae deletion strains, locus YNL071W, strain lat1, active compounds read low 0.993 | S. cerevisiae deletion strains, locus YNL183C, strain NPR1, active compounds read low 0.912 | S. cerevisiae deletion strains, locus YNL209W, strain ssb2, active compounds read low 0.993 | S. cerevisiae deletion strains, locus YNL233W, strain BNI4, active compounds read low 0.982 | S. cerevisiae deletion strains, locus YNL248C, strain rpa49, active compounds read low 1.01 | S. cerevisiae deletion strains, locus YNL250W, strain rad50, active compounds read low 1 | S. cerevisiae deletion strains, locus YNL271C, strain bni1, active compounds read low 1.01 | S. cerevisiae deletion strains, locus YNL298W, strain CLA4, active compounds read low 1.02 | S. cerevisiae deletion strains, locus YNL307C, strain MCK1, active compounds read low 1.02 | S. cerevisiae deletion strains, locus YNL322C, strain KRE1 (second series), active compounds read low 1 | S. cerevisiae deletion strains, locus YNL322C, strain KRE1, active compounds read low 0.999 | S. cerevisiae deletion strains, locus YNR049C, strain mso1, active compounds read low 1.01 | S. cerevisiae deletion strains, locus YNR052C, strain pop2, active compounds read low 1.01 | S. cerevisiae deletion strains, locus YOL006C, strain TOP1, active compounds read low 0.989 | S. cerevisiae deletion strains, locus YOL012C, strain htz1 0.764 | S. cerevisiae deletion strains, locus YOL147C, strain pex11, active compounds read low 1.01 | S. cerevisiae deletion strains, locus YOR001W, strain rrp6, active compounds read low 0.987 | S. cerevisiae deletion strains, locus YOR061W, strain CKA2, active compounds read low 1 | S. cerevisiae deletion strains, locus YOR069W, strain VPS5, active compounds read low 1.03 | S. cerevisiae deletion strains, locus YOR070C, strain gyp1, active compounds read low 1 | S. cerevisiae deletion strains, locus YOR080W, strain dia2, active compounds read low 1 | S. cerevisiae deletion strains, locus YOR083W, strain WHI5, active compounds read low 0.996 | S. cerevisiae deletion strains, locus YOR106W, strain vam3, active compounds read low 0.984 | S. cerevisiae deletion strains, locus YOR136W, strain idh2, active compounds read low 1.01 | S. cerevisiae deletion strains, locus YOR144C, strain elg1, active compounds read low 1 | S. cerevisiae deletion strains, locus YOR184W, strain ser1, active compounds read low 1.03 | S. cerevisiae deletion strains, locus YOR231W, strain MKK1, active compounds read low 0.955 | S. cerevisiae deletion strains, locus YOR265W, strain rbl2, active compounds read low 0.993 | S. cerevisiae deletion strains, locus YOR270C, strain vph1, active compounds read low 1.11 | S. cerevisiae deletion strains, locus YOR290C, strain snf2, active compounds read low 1 | S. cerevisiae deletion strains, locus YOR316C, strain cot1, active compounds read low 1.01 | S. cerevisiae deletion strains, locus YPL051W, strain arl3, active compounds read low 0.991 | S. cerevisiae deletion strains, locus YPL055C, strain LGE1, active compounds read low 0.926 | S. cerevisiae deletion strains, locus YPL078C, strain atp4, active compounds read low 0.991 | S. cerevisiae deletion strains, locus YPL106C, strain sse1, active compounds read low 0.918 | S. cerevisiae deletion strains, locus YPL240C, strain hsp82, active compounds read low 1 | S. cerevisiae deletion strains, locus YPL256C, strain CLN2, active compounds read low 0.968 | S. cerevisiae deletion strains, locus YPR119W, strain clb2, active compounds read low 1.01 | S. cerevisiae deletion strains, locus YPR141C, strain kar3, active compounds read low 0.999 | S. cerevisiae deletion strains, locus YPR163C, strain tif3, active compounds read low 1.01 | S. cerevisiae deletion strains, locus YPR167C, strain met16, active compounds read low 1.02 | S. cerevisiae deletion strains, strain wtn01, active compounds read low 1.01 | S. cerevisiae strains, strain wild type, active compounds read low 0.988
